# Tau fibril FP = qHTS for Inhibitors of Tau Fibril Formation, Fluorescence Polarization. Microtubule-associated protein tau (Homo sapiens), P10636. K18 P301L tau heparin fibrillization, Alexa594 FP, 6 h. Potency, µM (titrated, usually from 57.7 µM), for the others: top-dose activity, negative = inhibition, hits mostly inhibitors. hit rate 0.39% among 280,000. AID 1468, 2008; further: nearly all actives have a fitted effect of over 55% in size
# Target sequence (P10636 561-689 P618L limits assumed): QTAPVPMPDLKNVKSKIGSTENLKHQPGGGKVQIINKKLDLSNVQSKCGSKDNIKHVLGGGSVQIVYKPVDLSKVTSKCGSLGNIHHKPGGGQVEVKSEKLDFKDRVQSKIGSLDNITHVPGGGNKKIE
#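 Steps: dispense K18 P301L tau (15 uM plus 0.24 uM Alexa 594 tracer, final) in pH 7 sodium acetate; add compound; add heparin (20 uM final); incubate 6 hr, 37 C; add ThT (30 uM final); after 1 hr ambient, read FP.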
# Tau ThT inhib = qHTS for Inhibitors of Tau Fibril Formation, Thioflavin T Binding; Potency, µM (doses to about 57.4 µM), for the others: top-dose activity, negative = inhibition, most hits filed as inhibitors; AID 1460, 2008; Microtubule-associated protein tau (Homo sapiens), P10636; hit rate 2.1% among 270,000; recombinant tau K18 P301L, heparin-induced fibrillization, ThT fluorescence; further: nearly all actives have a fitted effect of over 55% in size
#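 Aggregation was driven by heparin (20 uM final) acting on recombinant tau […] bearing P301L in 100 mM sodium acetate pH 7; fibrils were detected with Thioflavin T.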
# ALDH1A1 block = qHTS Assay for Inhibitors of Aldehyde Dehydrogenase 1 (ALDH1A1); Aldehyde dehydrogenase 1A1 (Homo sapiens), P00352; Purified ALDH1A1, NADH fluorescence, propionaldehyde substrate; Potency, µM (series often up to 75.3 µM), for the others: at the highest dose activity, negative = inhibition, most hits filed as inhibitors; hit rate 7.3% among 220,000; active means well fitted inhibition curve with a large enough effect, not every such curve was filed as active; inconclusive means small, poorly fitted or top-dose-only effect, or another doubt; inactive means no such curve, though single readings can be large or run the other way;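 further: plate controls were no enzyme wells and a reference inhibitor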
# HPGD inh = qHTS Assay for Inhibitors of HPGD (15-Hydroxyprostaglandin Dehydrogenase); hit rate 4.3% among 150,000; Potency, µM, for inactives: at the top dose activity change, negative = inhibition, most hits filed as inhibitors; purified HPGD, NADH fluorescence kinetic, PGE2 substrate; 15-hydroxyprostaglandin dehydrogenase [NAD(+)] (Homo sapiens), P15428; active means well fitted inhibition curve with a large enough effect, not every such curve was filed as active; inconclusive means small, poorly fitted or top-dose-only effect, or another doubt; inactive means no such curve, though single readings can be large or run the other way
# Target sequence (P15428 whole entry, looked up): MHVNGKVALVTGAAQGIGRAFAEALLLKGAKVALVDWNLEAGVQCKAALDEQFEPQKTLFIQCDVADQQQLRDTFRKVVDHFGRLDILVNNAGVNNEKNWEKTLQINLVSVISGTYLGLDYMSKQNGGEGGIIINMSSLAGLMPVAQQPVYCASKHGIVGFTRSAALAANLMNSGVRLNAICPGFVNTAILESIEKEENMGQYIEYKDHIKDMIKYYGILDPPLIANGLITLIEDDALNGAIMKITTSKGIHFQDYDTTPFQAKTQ
#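 20 nM HPGD preincubated 15 min at room temperature with compound in 50 mM Tris-HCl pH 8, 0.01% Tween 20. Started with 1 mM NAD+ and 30 uM prostaglandin E2; NADH fluorescence (360/450 nm) read 5 times over 30-s intervals, last minus first.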
# NPSR antagonist = qHTS Assay for Antagonists of the Neuropeptide S Receptor: cAMP Signal Transduction; Q6W5P4; CHO-NPSR cells, cAMP TR-FRET, antagonist mode; Potency, µM (series often up to 38.3 µM), for inactives: at the highest dose activity change, negative = inhibition, usual class: inhibitors; hit rate 1% among 220,000; AID 1461, 2008; further: nearly all actives have a fitted effect of over 50% in size
# Tau fluor counter = Counterscreen qHTS for Inhibitors of Tau Fibril Formation, Fluorescence Polarization | tau K18 P301L (four-repeat tau fragment) Alexa594 fluorescence, heparin fibrillization | Potency, µM (top dose mostly 57.7 µM), for the others: top-dose activity change, negative = decrease | hit rate 0.93% among 280,000; further: nearly all actives have a fitted effect of over 55% in size
#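 Human K18 P301L tau (15 uM unlabeled plus 0.24 uM Alexa 594-labeled, final) in 100 mM sodium acetate pH 7 was mixed with compound and 20 uM heparin and incubated 6 hr at 37 C.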
# Active calls of the source: *; ? = inconclusive; · = no result shown; ! = repeats disagree; [ ] = remark or other dose. Sampled rows, rich in hits. Any-hit rate of the full collection: about 9.5%. Unless noted, the call rests on the fitted dose curve; in most records, active means well fitted curve in the direction sought with a large enough effect; inconclusive means small, poorly fitted or top-dose-only effect, or another doubt; inactive means no such curve, though single readings can be large; an effect the other way counts as inactive or inconclusive. Unless noted, on the % scale 0 is the no-effect control and ±100 the full control effect; potency means the concentration at half of the fitted maximal effect.
SMILES,Tau fibril FP,Tau ThT inhib,ALDH1A1 block,HPGD inh,NPSR antagonist,Tau fluor counter
Cc1cc(C)cc(NC(=O)C(=O)NCCc2c[nH]c3ccccc23)c1,-4%,?,2%,·,-12%,16µM*[quencher]
COCCOC(=O)c1c(C)oc2ccc(OC(=O)c3c(OC)cccc3OC)cc12,8%,?,5%,-27%,-20%[46.1 µM],?
O=C(Cn1c(=O)nc(-c2ccccc2)c2ccccc21)N1CCN(c2ccc(F)cc2)CC1,-3%,-3%,·,·,·,-5%
C=CCSc1nnc(NC(=O)CSc2nc(CCC)cc(=O)[nH]2)s1,-2%,0%,-1%,20µM*,-13%[46.1 µM],2%
O=C1CC(=O)Nc2cc(S(=O)(=O)Nc3cccc(Br)c3)ccc2N1,-6%,-3%,·,·,·,-9%
COc1ccc(/C=N/NS(=O)(=O)c2ccc(F)cc2)cc1COc1cc(F)ccc1[N+](=O)[O-],?,-1%,35µM*,·,-49%,?
N#Cc1c(N)sc(=S)c2c1CCCC2,-3%,14µM*,?,-11%,-5%[46.1 µM],?
Cc1ccc(Cl)cc1Nc1nc(-c2sc(NC(=O)c3ccco3)nc2C)cs1,-1%,?,?,-23%,-13%[46.1 µM],?
COc1c(O)c(O)cc2c1oc1c3cc(C)ccc3oc(=O)c21,?,8.9µM*,-8%,14µM*,·,10µM*[quencher]
O=C(CSc1nc2ccccc2c(=O)n1-c1ccccc1)N1CCC1,-2%,10%,?,·,9%,6%
CC(=O)NCCC(=O)NCc1ccc(F)cc1,10%,-4%,-10%,-9%,2%[46.1 µM],3%
CCOC(=O)C1=C(O)c2ccccc2C(=O)/C1=C\c1ccc(CC)cc1,20µM*,14µM*,19µM*,0.89µM*,?,?
CC1CCc2sc(C(=O)NN)cc2C1 (stereo not given),-6%,-8%,7.1µM*,·,10%,-11%
CCN(CC)C(=O)c1sc2c(c1C)c(=O)n(Cc1ccccc1)c(=O)n2Cc1c(C)cc(C)cc1C,-4%,-3%,·,·,·,4%
CCC(=O)N1CCc2cc(CNC(=O)Nc3cc(OC)c(OC)c(OC)c3)ccc21,11%,-12%,·,·,·,-21%
Cc1nn(-c2ccccc2)c(-n2cccc2)c1C(=O)NCCCN1CCN(c2ccccc2F)CC1,-6%,-10%,·,·,·,-14%
O=C(CS(=O)(=O)Cc1ccccc1)Nc1ccc(Cl)cn1,-5%,-9%,0%,-6%,-5%[46.1 µM],-7%
O=C1CN(CC(=O)Nc2cccc(Cl)c2Cl)c2ccccc2N1,-9%,-13%,4µM*,·,-21%,-4%
Cc1ccc2nc(CSc3nc(C)ccc3C#N)[nH]c2c1,2%,11µM*,?,?,-6%[46.1 µM],?
Cc1ccc(CSc2ncc(Cl)c(C(=O)NCCc3ccc(S(N)(=O)=O)cc3)n2)cc1,3%,-7%,·,·,·,-15%
CC1=CC(C)(C)N(C(=O)CSc2ncn[nH]2)c2ccccc21,-8%,0%,13µM*,-7%,-23%[46.1 µM],-11%
COc1ccc(CNC(=O)[C@H](C)[C@H]2C[C@]2(C)[C@H](NC(=O)OCc2ccccc2)c2ccccc2)cc1OC,5%,-16%,3.5µM*,-10%,·,-12%
COc1ccc(Nc2nc3ccccc3c(=O)s2)c(OC)c1,7%,-1%,-1%,-2%,-19%[46.1 µM],-1%
Cc1cc(Cl)ccc1N=c1ssnc1Cl,22µM*,14µM*,1.3µM*,4.5µM*,?,-27%
C=C(C)CNC(=S)Nc1sc2c(c1C(=O)OCC)CC(C)(C)OC2,-7%,-6%,13µM*,·,-19%[46.1 µM],-20%
SMILES,Tau fibril FP,Tau ThT inhib,ALDH1A1 block,HPGD inh,NPSR antagonist,Tau fluor counter
CCOC(=O)C1C(c2cc(OC)c(OC)c(OC)c2)NC(=S)NC1(O)C(F)(F)F (stereo not given),-6%,5%,?,32µM*,-9%[46.1 µM],3%
CCN(CC)c1ccc(/C=N/NC(=O)c2ccco2)c(O)c1,13%,?,·,·,22%,?
CCOC(=O)c1c(C)oc2c1c(CN1CCN(CCO)CC1)c(O)c1ccccc12,?,?,0.35µM*,·,-7%,?
Cc1ccc(SCCNC(=O)/C=C/c2ccccc2Cl)cc1,-1%,3%,13µM*,?,-18%[46.1 µM],1%
Cc1nc(NC(=O)CCl)sc1C(=O)N(C)C,4%,-4%,32µM*,·,44%,3%
CCC(C)NC(=O)c1cnn(-c2ccc(Cl)cc2)c1C1CCN(C(=O)OC(C)(C)C)CC1 (stereo not given),-4%,-11%,·,·,·,-15%
O=[N+]([O-])c1c(NCCO)cc(N2CCC3(CC2)OCCO3)c2nonc12,0%,11%,?,-30%,-3%,6%
CCOc1ncccc1C(=O)NCc1ccccc1Cl,-4%,1%,-8%,·,-3%,-2%
O=C(CCCOc1ccc(Cl)cc1)NCC1CCCO1 (stereo not given),4%,-4%,?,14µM*,6%[46.1 µM],-6%
CCOC(=O)c1c(NC(=O)CCN2CCOCC2)sc2c1CC(C)(C)OC2,-5%,-13%,22µM*,-4%,-27%[7.67 µM],-12%
CC1=C(C(=O)Nc2ccccc2C)C(c2ccccn2)n2nc(SCc3ccccc3F)nc2N1 (stereo not given),-13%,-4%,·,·,·,-9%
O=C(CCN1CCc2ccccc2CC1)c1ccc2c(c1)OCCO2,?,?,0.11µM*,-21%,-14%[46.1 µM],-2%
Cc1cc(-c2nc3c4c5c(sc4[nH]c(=O)n3n2)CCC5)c(C)o1,-3%,?,-8%,20µM*,-16%[46.1 µM],-28%
CCc1nnc2c(Nc3cccc(F)c3)nc3ccc(C(=O)c4ccccc4)cc3n12,1%,3%,·,·,·,0%
CCCCc1ccc(NC(=O)COCC)cc1,1%,-6%,14µM*,10µM*,-10%[46.1 µM],-1%
COc1ccc(C(=O)O)cc1Nc1cc(C)nc2ncnn12,-3%,-19%,-4%,25µM*,-2%[46.1 µM],-15%
CCOc1ccccc1-n1nnc(S(=O)(=O)c2ccc(C)cc2)c1N,-7%,-5%,·,·,·,-22%
COc1cccc(CC(=O)Nc2nc3c(s2)C(=O)CC(C)(C)C3)c1,-4%,-4%,1.3µM*,·,-35%,-6%

# Bioassay records (PubChem BioAssay)
